Screen size: about 320,000 compounds; about 9,100 (2.8%) were called active. About 3% were inconclusive and are not listed. Calls come from the whole dose curve; as a rule, active = well fitted activation curve with a large enough effect; inconclusive = small, poorly fitted or top-dose-only effect; inactive = no such curve, though single readings can be large or run the other way. What follows is part of a selection rich in actives, with near analogues and random picks from the rest.
Test: qHTS Assay for Rab9 Promoter Activators; note: nearly all actives have a fitted effect of over 60% in size; for activation, negative = inhibition: % of control where 0% means no effect
Details: Huh7 Rab9 promoter-luciferase reporter, luminescence, 24 h; series mostly up to 9.22 µM; activation, negative = inhibition: at the top concentration
Excerpt: NIH Chemical Genomics Center [NCGC] NIH Molecular Libraries Probe Production centers Network [MLPCN] MLPCN Grant: MH089537-01 Assay Submitter (PI): Yiannis A. Ioannou NCGC Assay Overview: Niemann Pick Type C (NPC) is a rare neurodegenerative lipidosis that is characterized by lipid storage in the endosomal/lysosomal system. Treatment modalities for this devastating disease are currently non-existent due to the severe obstacles associated with accessing the central nervous system with proteins or genes (Ioannou, 2000). We have developed a new paradigm, termed "Orphan Receptor Bypass Therapy" (ORByT), to address these disorders. This paradigm posits the existence of endogenous "suppressor" proteins whose expression can dramatically improve LSD pathogenesis. The goal is the identification/discovery of small chemical compounds that can modulate the expression of these proteins and provide a new treatment modality for these devastating disorders. One such protein whose overexpression reverses aspects of the NPC phenotype is Rab9. We have developed and optimized a cell based luciferase reporter assay in 1536 well format for the identification of up-regulators of the Rab9 promoter.
The Rab9 promoter is cloned in front of the luciferase reporter gene, therefore […] promoter activation results in luciferase expression. Frozen stock of the Rab9 promoter transfected Huh7 cells were obtained from the laboratory of Dr. Yiannis Ioannou (The Mount Sinai School of Medicine, New York, NY). Cells were propagated and maintained at NCGC in medium containing RPMI-1640 supplemented with 10% FBS, 2mM L-glutamine, and 50ug/ml penicillin/streptomycin. Cells were harvested in and plated for assays in OP-MEM I reduced-serum medium supplemented with 10% FBS. The Amplite luciferase reporter gene assay kit was purchased from ABD Bioquest and prepared/stored according to manufacturers recommendations. qHTS Assay Setup: 1.Dispensed 5ul of Huh7 cells stably expressing Rab9-luciferase at a density of 1500 cells per well 1536-well plates. 2.Incubate cells at 37C, 5% CO2, and 95% humidity for 2 hours. 3.Transferred 23nl per well of compound in DMSO solution. 4.Incubated at 37C, 5% CO2, and 95% humidity for 24 hours. 5.Dispensed 3ul per well of Amplite reagent(ABD Bioquest) per well. 6.Incubate at ambient for 10 minutes. 7.Read using the luminescence protocol on the ViewLux plate reader (Perkin Elmer).
Potency is the fitted concentration of half-maximal effect.

| Structure (SMILES) | activation, negative = inhibition | Potency |
| --- | --- | --- |
| CC(=O)NC(=S)Nc1ccc(NC(=O)c2cccnc2)cc1 | -0.126% (inactive) | – |
| Cc1c(NC(=O)Nc2ccccc2)cccc1[N+](=O)[O-] | -9.25% (inactive) | – |
| CCC(C)N1C(=O)S/C(=C/c2ccc(Sc3nc4ccccc4[nH]3)o2)C1=O (stereo not drawn) | 1.73% (inactive) | – |
| COc1ccc(Cc2nc3ccc(C(=O)N4CCC(N(C)C)C4)cc3o2)cc1 (stereo not drawn) | 1.21% (inactive) | – |
| C/C(CC(=O)Nc1cccc(F)c1)=N\NC(=O)C(=O)NC1CCCCC1 | 0.896% (inactive) | – |
| COc1ccc(/C(C)=N/Nc2cc(C(F)(F)F)ccc2Cl)c(OC)c1 | -5.83% (inactive) | – |
| CCc1cccc(NC(=O)COC(=O)c2cc(=O)c3ccccc3o2)c1 | -11.3% (inactive) | – |
| Cc1ccccc1N1CCN(C2CCCN(C(=O)c3cn4c(C)cccc4n3)C2)CC1 (stereo not drawn) | 0.145% (inactive) | – |
| COc1ccc(C(=O)Nc2ccc3c(c2)OCO3)cc1OC | – | 4.47 µM (active) |
| COc1cc(OC)cc(-c2c(-c3cccs3)c3cc(-c4ccc(OC)cc4F)ccc3n2C)c1 | -4.07% (inactive) | – |
| CC(C)Cc1cc(C(=O)NCCc2ccccc2)no1 | – | 3.16 µM (active) |
| CCN(CC(=O)Nc1ccccc1C(F)(F)F)C(=O)C1CCN(C(=O)Nc2ccccc2)CC1 | -3.7% (inactive) | – |
| COc1cccc(COc2ccc(N(C)S(=O)(=O)c3ccccc3)cc2)c1 | -0.555% (inactive) | – |
| CCn1c(SCC(=O)Nc2ccc3c(c2)OCCO3)nnc1C(C)C | 0.546% (inactive) | – |
| Cc1ccc(-c2noc(C3CCCN(C(=O)c4cccc(Cl)c4)C3)n2)o1 (stereo not drawn) | – | 3.55 µM (active) |
| O=C(/C=C\c1ccc2c(c1)OCO2)NC1(C(=O)Nc2ccc3c(c2)OCCO3)CCCCC1 | 0.644% (inactive) | – |
| CN(C)c1cc2c(Nc3ccc4c(cnn4Cc4ccccc4)c3)ncnc2cn1 | -30.6% [at 46.1 µM] (inactive) | – |
| COc1ccc(S(=O)(=O)N2CCN(CC(=O)NCC3(N4CCOCC4)CCCCC3)CC2)cc1 | -6.43% (inactive) | – |
| O=C(CSc1nnnn1C1CCCC1)N1CCCCC1 | – | 3.16 µM (active) |
| O=C(N/N=C/c1c(Cl)[nH]c2ccccc12)c1sc2ccccc2c1Cl | -0.784% (inactive) | – |
| CC(C)c1ccc(S(=O)(=O)N2CCN(C(C)C(=O)NC3CCCC3)CC2)cc1 (stereo not drawn) | -5.78% (inactive) | – |
| C/C(=N\Nc1cccc(C(=O)O)c1)c1ccc2c(c1)Nc1ccccc1S2 | – | 3.16 µM (active) |
| COc1ccc(/C=N/Nc2nc(-c3ccc(C)cc3)c(C#N)c(=O)[nH]2)cc1 | 4.07% (inactive) | – |
| COc1ccc(CC(=O)c2ccc(O)cc2O)cc1OC | -1.28% (inactive) | – |
| COC(=O)Cc1ccc(OC(=O)C2CCN(S(=O)(=O)c3ccc(OC)c(OC)c3)CC2)cc1 | -2.26% (inactive) | – |
| Fc1cccc(Cl)c1CSc1ccc(-c2ccco2)nn1 | – | 2.51 µM (active) |
| CC(=O)Nc1ccc(S(=O)(=O)N2CCN(S(=O)(=O)c3cccs3)CC2)cc1 | -6.37% (inactive) | – |

| Structure (SMILES) | activation, negative = inhibition | Potency |
| --- | --- | --- |
| Clc1cccc(Cl)c1Cn1nnc(-c2cccs2)n1 | – | 2.82 µM (active) |
| COc1cccc(C(=O)Nc2nnc(S(=O)(=O)N3CCCCC3)s2)c1 | 3.53% (inactive) | – |
| CCN(CC)C(CNC(=O)CSc1nnnn1-c1cccc(F)c1)c1ccco1 (stereo not drawn) | -6.55% (inactive) | – |
| Cc1ccsc1C(=O)N/N=C/c1ccc([N+](=O)[O-])cc1 | – | 3.55 µM (active) |
| CN(CC(=O)Nc1cccc(F)c1)C(=O)CC1CCCC1 | 0.609% (inactive) | – |
| Cc1ccc(/C=C/C(=O)OCC(=O)NCc2ccc(Cl)cc2)o1 | -9.12% (inactive) | – |
| CC(C(=O)Nc1ccc(S(=O)(=O)N2CCCC2)cc1)N(C)Cc1ccc(F)cc1 (stereo not drawn) | -1.48% (inactive) | – |
| CC1(C)CC(=O)C=C(c2ccc3ncccc3c2)C1 | -3.31% (inactive) | – |
| CCN(CC)S(=O)(=O)c1ccc(N2CCOCC2)c(NC(=O)C(C)Oc2ccc(F)cc2)c1 (stereo not drawn) | -5.04% (inactive) | – |
| CC(=O)c1c(C)[nH]c(C(=O)OCC(=O)Nc2c(C)cccc2C)c1C | -11.3% (inactive) | – |
| Cc1ccc(C)c(OCc2cc(C(=O)N3CCN(c4cnccn4)CC3)no2)c1 | -1.14% (inactive) | – |
| COc1ccc(C(=O)CSc2nnc(NC(=O)C3CC(=O)N(c4cccc(OC)c4)C3)s2)cc1 (stereo not drawn) | -1.42% (inactive) | – |
| COc1cc(CC(=O)NCc2cccs2)cc(OC)c1OC | 1.53% (inactive) | – |
| O=C(c1ccc2nc(N3CCOCC3)sc2c1)N1CCN(c2ccc(Cl)cc2)CC1 | -0.252% (inactive) | – |
| Cc1cccc(NC(=O)Nc2cccc(Oc3c(F)c(F)c(F)c(F)c3F)c2)c1 | -10.1% (inactive) | – |
| Cc1cccc(Nc2nnc(SCC(=O)c3c(N)n(C4CC4)c(=O)[nH]c3=O)s2)c1C | -5.09% (inactive) | – |
| Cc1cc(C)n2nc(C(=O)Nc3cccc(S(=O)(=O)N4CCOCC4)c3)nc2n1 | -0.106% (inactive) | – |
| Cc1nonc1NC(=O)c1oc2ccccc2c1C | 27.1% (inactive) | – |
| Cc1ccc(OCC(=O)Nc2ccccc2C(=O)NC2CC2)cc1 | -0.812% (inactive) | – |
| O=C(/C=C/c1ccco1)Nc1ccc(Oc2ccccc2)cc1 | – | 3.98 µM (active) |
| Cc1ccccc1-c1cc(C(=O)NCc2cccs2)n(CC2CC(c3cccnc3)=NO2)n1 (stereo not drawn) | -2.65% (inactive) | – |
| Cc1cc(C)nc(NC(=O)/C=C/c2ccc(Cl)cc2)n1 | 15.4% (inactive) | – |
| CCOC(=O)C1=C(COC(=O)[C@H](C)NS(=O)(=O)c2ccccc2F)NC(=O)NC1C (stereo partly drawn) | -5.3% (inactive) | – |
| CC1Cc2ccccc2N1S(=O)(=O)c1cccc(C(=O)NCC(c2ccco2)N2CCCC2)c1 (stereo not drawn) | -2% (inactive) | – |
| COc1ccc(/C=N/OCC(=O)N(Cc2ccccc2)c2ccccc2C(=O)O)cc1 | -2.72% (inactive) | – |
| COc1ccccc1C(=O)NCC(=O)NCCSc1ccc(Br)cc1 | 3.4% (inactive) | – |
